The panel holds about 83,000 compounds, 20% with a hit somewhere; the sample as a whole holds those more often.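 Plates (96-well) were seeded with cells, treated with compound at one concentration, and incubated for 48 hours before percent growth was determined.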 A number with no mark means an inactive call. The source made the active and inactive calls. Rule for the calls: active = growth percent below 10; inactive = the rest.

Holding throughout (assay): NCI-60 one-dose screen, 48 h (100 = growth as untreated, 0 = no growth, -100 = all killed)
Test [1] relates to HOP-92 NSCLC. As to conditions: 10 µM unless noted.
Test [2] relates to NCI-H522 lung. As to conditions: 10 µM unless noted.
Test [3] deals with COLO 205 colon. To be noted: 10 µM.
Test [4] deals with K-562 leukemia. To be noted: 10 µM unless noted.
For test [5], the system named is U251 CNS. As to conditions: 10 µM unless noted.
Test [6] relates to EKVX NSCLC. As to conditions: 10 µM unless noted.
Test [7] has as its system TK-10 renal. As to conditions: 10 µM unless noted.
In test [8] the test system is CCRF-CEM leukemia. To be noted: 10 µM unless noted.
Test [9] concerns SR leukemia. To be noted: 10 µM.
In test [10] the test system is SK-OV-3 ovarian. As to conditions: 10 µM unless noted.
For test [11], the system named is IGROV1 ovarian. To be noted: 10 µM.
For test [12], the system named is HS 578T breast. To be noted: 10 µM unless noted.
Test [13] deals with SW-620 colon. To be noted: 10 µM unless noted.
In test [14] the test system is HCT-116 colon. To be noted: 10 µM unless noted.
Test [15] has as its system LOX IMVI melanoma. As to conditions: 10 µM unless noted.
Test [16] concerns CAKI-1 renal. As to conditions: 10 µM unless noted.
Test [17] relates to MOLT-4 leukemia. As to conditions: 10 µM.
Test [18] relates to BT-549 breast. As to conditions: 10 µM.
The test system of test [19] is NCI-H322M lung. As to conditions: 10 µM unless noted.

In the case of `N#[N+]c1nc2nc(N)[nH]c(=O)c2[nH]1`, the growth is 93.2% in [1]; 94.8% in test [2]; 103% in test [3]; 101% in test [4]; 91.5% in [5]; 100% in test [6]. Moreover, the growth is 90% in test [7]; 95.1% in test [8]; 94.2% in [9]; 94.2% in test [10]; 107% in test [11]; 92.9% in test [12]. The growth was 97.9% in [13] and 96.8% in test [14].
For `CC(=O)O[C@H]1CCC2C3CCC4=C/C(=N/O)CCC4(C)C3CCC21C` (stereo partly drawn), the growth in [1] was 89.8%; in test [2] it was 83.2%; in test [3], 107%; in test [4] it was 45.9%; in test [5] it was 83.3%; in test [15], 93%. The growth in [6] is 88.5%; in test [7], 103%; in [16], 80.5%; in test [17], 72.6%; in test [9], 36.7%; in test [11], 87.6%. In addition, the growth in [12] is 55.2%; in [13], 74.4%; in test [14], 75.3%.
As for `N#CC1c2ccccc2C=CN1C(=O)c1ccc(N(CCCl)CCCl)cc1` (stereo not drawn), the growth in [1] was 81%; in [2], 69%; in [3], 103%; in test [4], 65.8%; in test [15], 90.4%; in [6] it was 86.8%. Further, the growth in test [7] is 107%; in test [8] it was 87%; in [17], 72.2%; in [9], 86.6%; in test [10], 97.3%; in test [11], 98.2%. Further, the growth in [12] was 99.5%; in test [18], 89.8%; in [13], 105%.
In the case of `Cc1ccc2oc(=O)c3c(c2c1)OC(N)=C(C#N)C3c1ccco1` (stereo not drawn), the growth in test [19] is 98.8%; in test [1], 102%; in test [2], 91.6%; in test [5], 109%; in [15], 96.8%; in test [6], 94.9%. Also, the growth in test [7] was 108%; in test [16], 91.3%; in test [8], 96.4%; in [17], 107%; in [9], 107%; in [11], 104%. Moreover, the growth in test [12] is 93.5%; in [18] it was 98.8%; in test [13], 101%; in test [14], 99.9%.
For `NCCc1cc(O)c(O)cc1O`, the growth in [1] was 85.4%; in [2] it was -11.5% (active); in test [3], 106%; in [4], 102%; in test [5], 95.4%; in test [15], 101%. Besides, the growth in [7] was 95.3%; in test [16] it was 100%; in test [8], 65.7%; in test [17] it was 86.5%; in test [9], 98%; in test [12] it was 120%. For the same compound, the growth in test [18] is 90.9%; in [13] it was 109%; in test [14] it was 95.3%.
Turning to `O=S(=O)(F)c1ncnc2nc[nH]c12`, the growth was 97.9% in [19]; 115% in test [3]; 92.3% in test [4]; 98.5% in test [5]; 85.8% in test [15]; 103% in test [6]. Also, the growth is 103% in test [7]; 81.4% in test [16]; 101% in [8]; 89.2% in [17]; 94.7% in test [10]; 103% in [11]. Besides, the growth is 77.1% in test [12], 100% in test [18], 95.4% in [13] and 100% in [14].
Take `CNC(=O)Oc1cccc(OC)c1`: the growth was 132% in [19]; 125% in test [1]; 96.5% in test [2]; 119% in test [3]; 110% in test [5]; 100% in test [15]. The growth is 95.5% in [6]; 125% in [7]; 86.1% in [16]; 118% in [10]; 118% in test [11]; 109% in test [12]. For the same compound, the growth was 103% in test [18], 111% in test [13] and 103% in test [14].
As for `CC1(CF)NC(=O)NC1=O` (stereo not drawn), the growth in test [1] is 84.4%; in test [2] it was 122%; in test [3], 114%; in [4] it was 107%; in [5] it was 115%; in [15] it was 100%. For the same compound, the growth in [7] was 128%; in test [16], 122%; in [8], 95.7%; in test [17] it was 98.4%; in test [9], 115%; in test [10], 109%. Also, the growth in test [12] is 108%; in test [18] it was 104%; in test [13] it was 106%; in test [14], 103%.
For the compound `CC(=O)O[C@H]1CCC2(C)C(=CCC3C2CCC2(C)/C(=N/OC(=O)c4ccc(N(CCCl)CCCl)cc4)CCC32)C1` (stereo partly drawn), the growth is 76.1% in test [1]; 27.6% in test [2]; 69.7% in test [3]; 5% (active) in test [4]; -27.2% (active) in [5]; 5.24% (active) in test [15]. Moreover, the growth in test [6] is 23.1%; in test [16], 50.2%; in [9], -24.9% (active); in test [10] it was 102%; in test [11] it was 11.6%; in test [12] it was 27%. Also, the growth is 51.4% in [18], 84.1% in test [13] and 9.02% (active) in [14].
As for `CC[CH2][Pb]([CH2]CC)([CH2]CC)[O]C(=O)C(F)(F)F`, the growth is -98.3% (active) in test [19]; -72.5% (active) in test [3]; 2.17% (active) in test [4]; -87.4% (active) in [5]; -82.3% (active) in test [15]; -74.6% (active) in [10]. The growth is -78.8% (active) in test [11], -10.4% (active) in test [12], -95.3% (active) in test [18] and -50.8% (active) in [13].
As to `O=[N+]([O-])c1ccc2cnn(CSP(=S)(c3ccccc3)c3ccccc3)c2c1`, the growth in [19] was 92.9%; in test [1] it was 65.7%; in [3] it was 101%; in [4], 19%; in [5], 74.1%; in test [15] it was 65%. Further, the growth was 127% in test [7]; 81.5% in test [16]; 45.9% in test [8]; 44% in test [17]; 9.77% (active) in [9]; 90.1% in [10]. Moreover, the growth in test [11] is 67.5%; in [18], 69.7%; in test [13], 31.7%; in test [14] it was 42.4%.

Values taken from PubChem BioAssay (NCI).
